The structures appear in SMILES notation. Records with an inconclusive call do not appear. Calls of active or inactive are those of the source. The call rests on the fitted dose curve; in most records, active means well fitted activation curve with a large enough effect in the repeat runs; inconclusive means weak or mixed curves; inactive means flat fitted curve, though single readings scatter.

The values that follow come from PubChem BioAssay (Tox21).
On the % scale 0 is the no-effect control and ±100 the full control effect.

This assay in a line: A CellTox Green Cytotoxicity Assay to monitor cytotoxicity in HEK293 cells - 24 hour (AID 1224875). Further: nearly all actives have a fitted effect of over 45% in size. As to conditions: CellTox Green fluorescence, hits give high values; series mostly up to 76.8 µM; activity change: at the top concentration. The text has this: National Center for Advancing Translational Sciences [NCATS]
NIH Chemical Genomics Center [NCGC]
U.S. Environmental Protection Agency [EPA]
National Institutes of Environmental Health Sciences [NIEHS]
National Toxicology Program [NTP]
Cell-based models are critical for drug discovery. Determining the natural cytotoxic effects resulting from test compounds is an essential research activity. A CellTox Green Cytotoxicity Assay to monitor cytotoxicity in real time of continues cell culture during 40 hours of the compound treatment was used to screen Tox21 10K library compounds in Hek293 cells. CellTox Green Cytotoxicity Assay is a nonlytic, homogeneous, biofluorescent method to measure cytotoxicity in cell culture after experimental manipulation. The assay system uses a proprietary asymmetric cyanine dye that is excluded from viable cells but preferentially stains the dead cell's DNA. […] Viable cells produce no appreciable increases in fluorescence. Therefore, the fluorescence signal produced by the binding interaction with dead cell DNA is proportional to cytotoxicity.
The mixture of Hek293 cell suspension and reagents were dispensed at 600cells/6 ul/well in 1536-well tissue culture treated black solid bottom plates using a Multidrop dispenser. After the assay plates were incubated at a 37 C/5% CO2 incubator for 5 hours, 23 nL of compounds dissolved in DMSO, positive and negative controls was transferred to the assay plate by a pintool work station. The plates were incubated at 37 C for 40 hours. The fluorescence intensity were measured at 0h, 8h, 16h, 24h, 32h and 40h time points using ViewLux plate reader during compound treatment.
Regarding `CC(C)(C)OC(=O)c1cccc(N)c1`, the “activity change” value is 6.89% (inactive).

With `CC(=O)c1ccccc1[N+](=O)[O-]`, the “activity change” value is 6.47% (inactive).

In the case of `CCOC(=O)c1ccccc1`, the “activity change” value is 3.58% (inactive).

For the compound `NC(CCC(=O)O)C(=O)O` (stereo not given), the “activity change” value was 17.8% (inactive).

On to `CCCOC(=O)CC`, for which the “activity change” value was 4.99% (inactive).

Take `CC(C)(C)C(=O)c1ccccc1`: the “activity change” value is -2.11% (inactive).

In the case of `CCO[Si](OCC)(OCC)c1ccccc1`, the “activity change” value is -2.52% (inactive).

`CN(C)CCCN(C)CCCN(C)C`: the “activity change” value was -5.85% (inactive).

With `O=Cc1cccc(Br)c1`, the “activity change” value is 7.96% (inactive).

On to `CC(CO)(CO)[N+](=O)[O-]`, for which the “activity change” value is 1.84% (inactive).

Regarding `CN1CC(=O)N/C1=N/C(=O)Nc1cccc(Cl)c1`, the “activity change” value is 4.29% [at 35.3 µM] (inactive).

For `CCOC(=O)C1=NOC(c2ccccc2)(c2ccccc2)C1`, the “activity change” value is -4.7% (inactive).

`C=C(C)C(=O)OCC1CCCO1` (stereo not given): the “activity change” value is -9.33% (inactive).

`CCCc1nn(C)c2c(=O)[nH]c(-c3cc(S(=O)(=O)N4CCN(C)CC4)ccc3OCC)nc12`: the “activity change” value was -19.4% [at 35.3 µM] (inactive).

On to `O=C(O)c1cn(C2CC2)c2cc(N3CCNCC3)c(F)cc2c1=O`, for which the “activity change” value is -2.6% [at 35.3 µM] (inactive).

On to `CCCCc1ccc2c(n1)[C@@H](c1ccc(OC)cc1C[C@H](C)C(=O)O)[C@H](C(=O)O)[C@H]2c1ccc2c(c1)OCO2`, for which the “activity change” value is -7.28% (inactive).

On to `CC(=O)Oc1cccc(C)c1`, for which the “activity change” value was -0.48% [at 35.3 µM] (inactive).

On to `CC1=NS(=O)(=O)c2cc(Cl)ccc2N1`, for which the “activity change” value was -9.93% [at 35.3 µM] (inactive).

In the case of `Nc1ccccn1`, the “activity change” value was 19.2% (inactive).

`Clc1cc(Cl)cc(Cl)c1`: the “activity change” value was 0.282% (inactive).

With `C[C@@H]1C[C@H]2[C@@H]3C[C@H](F)C4=CC(=O)C(Cl)=C[C@]4(C)[C@@]3(F)[C@@H](O)C[C@]2(C)[C@@]1(O)C(=O)CO`, the “activity change” value was -6.38% [at 35.3 µM] (inactive).

Turning to `COc1cc(-c2ccc(=O)[nH]n2)ccc1OC(F)F`, the “activity change” value is -2.2% [at 35.3 µM] (inactive).

With `CCCCCCC#CC(=O)OC`, the “activity change” value was 6.3% (inactive).

Regarding `COc1c(N2CCNC(C)C2)c(F)cc2c(=O)c(C(=O)O)cn(C3CC3)c12` (stereo not given), the “activity change” value was 3.67% [at 35.3 µM] (inactive).

As for `C[N+]1(C)CCCC(OC(=O)C(O)(c2ccccc2)c2ccccc2)C1` (stereo not given), the “activity change” value is 2.58% [at 35.3 µM] (inactive).

For the compound `COc1cc(C)nc(-n2nc(C)cc2OC)n1`, the “activity change” value was 1.28% [at 35.3 µM] (inactive).

For `CCCCN1C=CN(C)C1`, the activity change was -7.42% [at 15.8 µM] (inactive).

Regarding `CC(=O)c1ccc2ccccc2c1`, the “activity change” value is -0.62% (inactive).

`N[C@@H](CCC(=O)O)C(=O)O`: the “activity change” value was 0.76% (inactive).

As for `c1ccc(Cc2ccccc2)cc1`, the “activity change” value is 19.5% (inactive).

Consider `CC(=O)N[C@H]1[C@H]([C@H](O)[C@H](O)CO)OC(C(=O)O)=C[C@@H]1N=C(N)N`, for which the “activity change” value was 1.64% [at 35.3 µM] (inactive).

`C=CCCC(=O)O`: the “activity change” value was 5.23% (inactive).

With `CO[C@@]1(NC(=O)C(C(=O)O)c2ccc(O)cc2)C(=O)N2C(C(=O)O)=C(CSc3nnnn3C)CO[C@@H]21` (stereo not given in full), the “activity change” value is -16.8% [at 35.3 µM] (inactive).

Turning to `O=[N+]([O-])c1cncn1CCN1CCOCC1`, the “activity change” value is -14.3% [at 35.3 µM] (inactive).

For the compound `CNCC(O)c1ccc(O)c(O)c1` (stereo not given), the “activity change” value is -33.9% [at 35.3 µM] (inactive).

For the compound `CC(C)=CCC/C(C)=C/C#N`, the “activity change” value was 0.123% (inactive).

Take `C1CCC2(CCCCO2)OC1`: the “activity change” value was -8.6% (inactive).

Regarding `CCN1C=CN(C)C1C` (stereo not given), the “activity change” value is -21.6% (inactive).

Regarding `CC(C)C1CCC(O)CC1` (stereo not given), the “activity change” value is 1.84% (inactive).

`CCCc1ncc(C[n+]2ccccc2C)c(N)n1`: the “activity change” value was -6.95% [at 35.3 µM] (inactive).
